Test results as given in PubChem BioAssay (NCI).
About 83,000 compounds went through this panel and 20% of them were active in at least one assay; those are over-represented in the sample as a whole.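 Single-dose data. Exposure time 48 hours. Values below 10 considered active.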 Values without a mark were called inactive. Active and inactive are the calls of the source.

Key:
Assay in all cases: NCI-60 one-dose screen, 48 h (100 = growth as untreated, 0 = no growth, -100 = all killed)
Conditions in all cases: 10 µM unless noted
[1] = system: T-47D breast
[2] = system: BT-549 breast
[3] = system: MDA-MB-435 melanoma
[4] = system: SW-620 colon
[5] = system: MCF7 breast
[6] = system: HCT-116 colon
[7] = system: HCC-2998 colon
[8] = system: KM12 colon

Structure (SMILES)	growth [1]	growth [2]	growth [3]	growth [4]	growth [5]	growth [6]	growth [7]	growth [8]
CN(C)c1ccc(-c2ccc(-c3ccc(C(=N)N)cn3)o2)cc1	-68.2% (active)	-11.8% (active)	-84.2% (active)	-72.6% (active)	-38.1% (active)	-62.4% (active)	-73.5% (active)	-97% (active)
CC[C@H](C)[C@H]1NC(=O)[C@@H](N[C@](C)(O)[C@@H](N)CC(C)C)[C@@H](C)OC(=O)[C@H](Cc2ccc(OC)cc2)N(C)C(=O)[C@@H]2CCCN2C(=O)[C@H](CC(C)C)NC(=O)[C@@H](C)C(=O)[C@H](C(C)C)OC(=O)C[C@@H]1O	-15.4% (active)	-45.9% (active)	-35.4% (active)	0.636% (active)	2.76% (active)	-15.1% (active)	-26.8% (active)	-14.8% (active)
COc1ccc(-c2nc(-c3nc4ccc(F)cc4[nH]3)cc3c2[nH]c2ccccc23)cc1	40.8%	41.8%	27.5%	48.3%	32.2%	25.3%	30.9%	23.4%
Cc1nn(-c2ccc(Cl)cc2)c(=O)n1CCOc1ccccc1Cl	79.5%	94.4%	107%	103%	98.3%	74%	106%	101%
COc1cccc(/C=C/C(=O)c2sc(Nc3ccc(O)cc3)nc2C)c1	90.8%	14.6%	88.4%	110%	72.2%	87.4%	105%	78.4%
COc1ncc(-c2ccc3ncnc(Nc4cccc(Cl)c4)c3c2)cc1N(S(C)(=O)=O)S(C)(=O)=O	18.5%	78.1%	77.7%	75.7%	27.7%	81.2%	76.4%	81.1%
CC/C=C\C[C@H]1C/C=C2/C(=O)C(Cl)=C[C@@H]2C/C=C\CCCC(=O)O1	-16.1% (active)	-75% (active)	-74.8% (active)	-74.8% (active)	-40.4% (active)	-81% (active)	-80.2% (active)	-74.3% (active)
CCCOC(=O)C1(O)CCCC1	97.2%	113%	101%	104%	97.9%	97.3%	108%	116%
Cc1ccc2nc(-c3c(CCCO)noc3N)[nH]c(=O)c2c1	107%	102%	110%	103%	88.7%	102%	128%	102%
CCOC(=O)c1cc(/C(=N\O)c2cc(OC)c(OC)c(OC)c2)n2c(C)cccc12	27.7%	19.4%	-10.2% (active)	23.3%	17.1%	27.2%	70.8%	27.9%
O=C(/C=C/CN1CCCCC1)Nc1cc2c(Nc3ccc(F)c(Cl)c3F)ncnc2cc1OCCOC(F)F	-1.83% (active)	18.3%	8.14% (active)	10.3%	17.6%	6.6% (active)	40.6%	36.5%
COc1cc(-n2nc(C(=O)Nc3ccc(C(=O)O)cc3)nc2-c2ccccc2)cc(OC)c1OC	79%	105%	113%	101%	93.5%	91.7%	97.9%	105%
O=C(CSc1nc(-c2ccc(Cl)cc2)cn1-c1ccc(Cl)cc1)c1ccc(Br)cc1	69.6%	94.1%	91.5%	89.3%	83.9%	43.9%	89.6%	88.5%
Cc1ccccc1C(=O)c1ccccc1C(=O)O	107%	106%	105%	102%	100%	103%	105%	107%
COc1ccc(C(=O)/C=C/c2cccc([N+](=O)[O-])c2)c(OC)c1	26.6%	4.85% (active)	15.2%	-67.4% (active)	7.98% (active)	-80.1% (active)	36.6%	13.2%
Cc1cnc(NC(=O)C(Cc2ccccc2)NC(=O)c2ccccc2)s1 (stereo not drawn)	87.3%	88.4%	13.2%	80.3%	46.2%	49.7%	73.3%	60.2%

Structure (SMILES)	growth [1]	growth [2]	growth [3]	growth [4]	growth [5]	growth [6]	growth [7]	growth [8]
COc1cc(/C=C2\C=C(c3ccc(F)cc3)N(Cc3ccccc3)C2=O)cc(OC)c1OC	49.1%	77.3%	75.2%	77.4%	50.8%	42.2%	103%	63.1%
COc1ccc(C(=O)/C=C/c2cc(C(=O)c3cc(OC)c(OC)c(OC)c3)ccc2OC)cc1	68%	73.7%	51.8%	13.8%	20.9%	19.8%	93.1%	40.6%
O=S=Nc1ccc([N+](=O)[O-])cc1	76.2%	91.8%	95.5%	93.4%	95.7%	94%	93.5%	81.6%
COc1ccc(C(=O)c2cc(OC)c(OC)c(OC)c2)cc1/C=C/C(=O)c1ccc(OC)c(OC)c1	35.2%	36.5%	20%	9.37% (active)	17.3%	10.4%	45.9%	9.37% (active)
COC(=O)CCCCCCN=Cc1c(O)c(O)c(C(C)C)c2cc(C)c(-c3c(C)cc4c(C(C)C)c(O)c(O)c(C=NCCCCCCC(=O)OC)c4c3O)c(O)c12	20.6%	38.6%	17.2%	17.9%	7.98% (active)	8.17% (active)	32.6%	18.2%
CCCC(C(=O)OCC)C(C)OC(=O)OCC (stereo not drawn)	86.6%	115%	101%	113%	101%	103%	103%	101%
CSc1ccccc1C#C/C=C\C#Cc1ccccc1N1CCCCC1=O	95.1%	92.1%	107%	100%	94.9%	95%	99.9%	114%
O=C(Nc1ccc(OCc2nnc(-c3ccc(Cl)cc3)o2)c(F)c1)Nc1ccc(Cl)c(Cl)c1	55.8%	93.6%	73.1%	47%	50.3%	29.7%	85.4%	53.7%
CC(C)C(C(=O)CCN(C)C)c1ccc(Cl)cc1 (stereo not drawn)	82.9%	90.5%	107%	108%	87.4%	79.9%	104%	104%
O=C1c2ccccc2C(=O)c2c(N=Nc3sc(=O)[nH]c3S)cccc21	82.4%	109%	100%	90%	72%	95.7%	102%	90.3%
Cc1cccc(NC(=O)c2sc3nc4c(cc3c2N)CCC4)c1C	64%	61.7%	-26.9% (active)	28.6%	13%	19.7%	33.1%	12.2%
COc1cc(Br)c(OC)cc1Br	82%	97.7%	105%	94.7%	63.1%	91.5%	99.6%	76.3%
CCCCCc1c(C)[nH]c(/C=c2\[nH]/c(=C3/C=c4ccccc4=N3)cc2OC)c1C	-6.71% (active)	-35.2% (active)	-53.6% (active)	-36.1% (active)	-54.5% (active)	-97.2% (active)	-11.4% (active)	-21.7% (active)
CCOC(=O)C1=C(C)NC(=O)NC1c1ccc(OCC(=O)N/N=C/c2ccc(Cl)cc2)cc1 (stereo not drawn)	87.1%	87.5%	90.6%	94.2%	90.1%	94.2%	97.5%	96.3%
O=C(OCCCCOC(=O)n1cnc2ccccc21)n1cnc2ccccc21	92.2%	104%	103%	106%	96.7%	102%	111%	104%
